Assay results published in PubChem BioAssay (EPA / NIEHS).
Records with an inconclusive call do not appear. Activity calls are given as the source filed them. How the source made its calls, unless noted: active means hit-call score of the fitted dose curve at least 0.9, where 1 is the maximum; inactive means score below 0.9.

Key:
[1] = biological target: human Vitamin D Receptor (VDR), VDR (gene 7421) (UniProt P11473); experiment: ATG_VDR_TRANS: Attagene TRANS-FACTORIAL HepG2 Assay for human Vitamin D Receptor (VDR) (AID 2283022; active means hit-call score of the fitted dose curve at least 0.9, where 1 is the maximum)
Chain of human Vitamin D Receptor (VDR), VDR (gene 7421) (P11473 whole entry, looked up, the tested form may be a part): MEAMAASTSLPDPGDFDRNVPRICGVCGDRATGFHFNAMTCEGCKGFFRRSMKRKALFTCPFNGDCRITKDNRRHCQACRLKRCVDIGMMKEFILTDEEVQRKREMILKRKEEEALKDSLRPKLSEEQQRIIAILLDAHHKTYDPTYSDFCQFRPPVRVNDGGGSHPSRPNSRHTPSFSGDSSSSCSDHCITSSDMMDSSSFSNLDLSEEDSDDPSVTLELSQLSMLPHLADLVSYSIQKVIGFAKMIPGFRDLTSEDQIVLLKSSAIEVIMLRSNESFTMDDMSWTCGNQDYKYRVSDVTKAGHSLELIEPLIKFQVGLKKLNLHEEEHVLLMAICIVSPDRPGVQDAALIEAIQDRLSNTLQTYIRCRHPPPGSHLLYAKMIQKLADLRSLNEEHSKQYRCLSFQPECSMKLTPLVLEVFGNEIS
Procedure, shortened: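 HepG2 cells were transiently transfected with multiple GAL4-UAS reporter units, so signal reflects exogenous chimeric receptor-Gal4 activity. After 24 h compound exposure, reporter mRNA was measured by RT-PCR, fluorescent labelling and capillary electrophoresis, fitted for gain of signal versus DMSO.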

[2] = BSK_3C_SRB: Viability Assessment in the BioMAP Diversity Plus: 3C Assay (AID 2283023); conditions: primary human endothelial cells (HUVEC);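 further: fitted both ways against DMSO so a hit may be signal rise or drop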
Procedure, shortened: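 Primary human umbilical vein endothelial cells in the 3C system were read 24 h after compound dosing. Total protein was stained with 0.1% sulforhodamine B after 10% TCA fixation and read at 560 nm, with bidirectional fitting against DMSO as baseline.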

[3] = read-out: Matrix Metallopeptidase 1 (MMP1), MMP1 (gene 4312); experiment: BSK_BE3C_MMP1: BioMAP Diversity Plus: BE3C Assay for Matrix Metallopeptidase 1 (MMP1) Biomarker Activity (AID 2283024); conditions: primary human bronchial epithelial cells; actives raise or lower the signal
Procedure, shortened: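 ELISA read-out of MMP1 in human lung bronchial epithelial primary cultures, 24 h post-dose; bidirectional curve fit vs DMSO baseline, gain or loss of signal scored.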

[4] = BSK_3C_Vis: BioMAP Diversity Plus: 3C Assay for Morphology Visualization (AID 2283025); conditions: primary human endothelial cells (HUVEC);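 further: fitted both ways so gain or loss versus DMSO counts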;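 on AC50: light microscopy image of cell morphology used as background control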
Procedure, shortened: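 HUVEC, 3C system; light microscopy of morphology at 24 h post-dose. Bidirectional fit vs DMSO baseline. Secondary readout, background-control function.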

[5] = read-out: Pselectin, SELP (gene 6403); experiment: BSK_4H_Pselectin: BioMAP Diversity Plus: 4H Assay for Pselectin Biomarker Activity (AID 2283026); conditions: primary human endothelial cells (HUVEC); actives raise or lower the signal
Procedure, shortened: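 HUVEC, 24 h chemical exposure; P-selectin read by ELISA. Bidirectional curve fit vs DMSO baseline; gain or loss of signal scored.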

[6] = BSK_4H_SRB: Viability Assessment in the BioMAP Diversity Plus: 4H Assay (AID 2283027); conditions: primary human endothelial cells (HUVEC);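 further: cells exposed to compound for 24 h before staining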;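 on AC50: curves fitted both ways versus DMSO so AC50 may be loss or gain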
Procedure, shortened: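 HUVEC, 24 h post-dose; 10% TCA fix, 0.1% SRB stain, A560 nm. Total protein = overt cytotoxicity, parallel to biomarker read. Bidirectional fit vs DMSO baseline.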

[7] = BSK_BE3C_SRB: Viability Assessment in the BioMAP Diversity Plus: BE3C Assay (AID 2283028); conditions: primary human bronchial epithelial cells
Procedure, shortened: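 Human primary bronchial epithelial cells were exposed to test chemicals for 24 h. Total protein in parallel cultures was then measured by staining with 0.1% sulforhodamine B after 10% TCA fixation, with absorbance read at 560 nm. Activity was fitted bidirectionally against DMSO.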

[8] = read-out: Thrombomodulin, THBD (gene 7056); experiment: BSK_3C_Thrombomodulin: BioMAP Diversity Plus: 3C Assay for Thrombomodulin Biomarker Activity (AID 2283029); conditions: primary human endothelial cells (HUVEC); actives raise or lower the signal
Procedure, shortened: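 HUVEC, 3C conditions; compound 24 h; thrombomodulin by ELISA; bidirectional curve fit vs DMSO baseline; parallel SRB total-protein staining for cytotoxicity.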

[9] = read-out: Urokinase-type plasminogen activator receptor (uPAR), PLAUR (gene 5329); experiment: BSK_4H_uPAR: BioMAP Diversity Plus: 4H Assay for Urokinase-type plasminogen activator receptor (uPAR) Biomarker Activity (AID 2283030); conditions: primary human endothelial cells (HUVEC); actives raise or lower the signal
Procedure, shortened: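 Primary human umbilical vein endothelial cells were exposed to chemical for 24 h before cell-surface uPAR was quantified by ELISA. Activity was fitted bidirectionally against the DMSO negative control baseline.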

[10] = read-out: Vascular endothelial growth factor receptor 2 (Homo sapiens) (UniProt P35968); experiment: BSK_4H_VEGFRII: BioMAP Diversity Plus: 4H Assay for Vascular endothelial growth factor receptor 2 (VEGFR2) Biomarker Activity (AID 2283031); conditions: primary human endothelial cells (HUVEC); actives raise or lower the signal
Procedure, shortened: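 Primary human umbilical vein endothelial cells in the BioMAP 4H system were dosed with test chemical, and 24 h later VEGFRII was measured by ELISA. Activity was fitted bidirectionally against DMSO as negative control and baseline.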

[11] = read-out: Human Leukocyte Antigen - DR isotype (HLADR), HLA-DRA (gene 3122); experiment: BSK_BE3C_HLADR: BioMAP Diversity Plus: BE3C Assay for Human Leukocyte Antigen - DR isotype (HLADR) Biomarker Activity (AID 2283032); conditions: primary human bronchial epithelial cells; actives raise or lower the signal
Procedure, shortened: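 Primary human bronchial epithelial cells (BE3C); 24 h chemical exposure; HLA-DR by ELISA; bidirectional curve fit vs DMSO baseline.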

[12] = read-out: Vascular cell adhesion molecule 1 (VCAM1), VCAM1 (gene 7412); experiment: BSK_4H_VCAM1: BioMAP Diversity Plus: 4H Assay for Vascular cell adhesion molecule 1 (VCAM1) Biomarker Activity (AID 2283033); conditions: primary human endothelial cells (HUVEC); actives raise or lower the signal
Procedure, shortened: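 HUVEC, 24 h post-dose; VCAM-1 by ELISA. Bidirectional curve fit vs DMSO baseline. Parallel SRB total-protein stain (0.1% SRB after 10% TCA fixation, 560 nm) for cytotoxicity.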

[13] = read-out: Interferon-gamma inducible Protein 10 (IP10), CXCL10 (gene 3627); experiment: BSK_BE3C_IP10: BioMAP Diversity Plus: BE3C Assay for Interferon-gamma inducible Protein 10 (IP10) Biomarker Activity (AID 2283034); conditions: primary human bronchial epithelial cells; actives raise or lower the signal
Procedure, shortened: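 ELISA readout of IP-10 in BE3C system: primary human bronchial epithelial cells, 24 h post-dosing; bidirectional curve fit vs DMSO baseline.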

[14] = read-out: Monokine induced gamma interferon (MIG), CXCL9 (gene 4283); experiment: BSK_BE3C_MIG: BioMAP Diversity Plus: BE3C Assay for Monokine induced gamma interferon (MIG) Biomarker Activity (AID 2283035); conditions: primary human bronchial epithelial cells; actives raise or lower the signal
Procedure, shortened: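 Dose cells (human primary bronchial epithelial), incubate 24 h, quantify MIG by ELISA, then fit concentration–response in both directions relative to DMSO control.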

[15] = read-out: Transforming growth factor beta 1 (TGFb1), TGFB1 (gene 7040); experiment: BSK_BE3C_TGFb1: BioMAP Diversity Plus: BE3C Assay for Transforming growth factor beta 1 (TGFb1) Biomarker Activity (AID 2283036); conditions: primary human bronchial epithelial cells; actives raise or lower the signal
Procedure, shortened: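 Read-out: ELISA for TGF-b1 in primary human bronchial epithelial cultures, 24 h post-dose. Bidirectional curve fitting vs DMSO control; gain or loss of signal both scored.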

[16] = read-out: Plasminogen activator inhibitor-1 (PAI1), SERPINE1 (gene 5054); experiment: BSK_BE3C_PAI1: BioMAP Diversity Plus: BE3C Assay for Plasminogen activator inhibitor-1 (PAI1) Biomarker Activity (AID 2283037); conditions: primary human bronchial epithelial cells; actives raise or lower the signal
Procedure, shortened: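 ELISA read-out of PAI-1 from human bronchial epithelial primary cells, 24 h post-dosing; bidirectional curve fit vs DMSO baseline, gain or loss of signal scored.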

[17] = read-out: urokinase plasminogen activator (uPA), PLAU (gene 5328); experiment: BSK_BE3C_uPA: BioMAP Diversity Plus: BE3C Assay for urokinase plasminogen activator (uPA) Biomarker Activity (AID 2283038); conditions: primary human bronchial epithelial cells; actives raise or lower the signal
Procedure, shortened: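 Human primary bronchial epithelial cells were exposed to chemical for 24 h, then uPA levels were measured by ELISA. Responses were fitted bidirectionally against DMSO as negative control and baseline. Parallel SRB staining of total protein gauged overt cytotoxicity.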

[18] = read-out: Urokinase-type plasminogen activator receptor (uPAR), PLAUR (gene 5329); experiment: BSK_BE3C_uPAR: BioMAP Diversity Plus: BE3C Assay for Urokinase-type plasminogen activator receptor (uPAR) Biomarker Activity (AID 2283039); conditions: primary human bronchial epithelial cells; actives raise or lower the signal;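 further: cells exposed to compound for one day before measurement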
Procedure, shortened: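 ELISA readout of uPAR on human lung primary bronchial epithelial cells, 24 h post-dosing. Bidirectional curve fit relative to DMSO vehicle baseline; gain or loss of signal both scored.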

[19] = read-out: Interleukin-6 (IL6), IL6 (gene 3569); experiment: BSK_CASM3C_IL6: BioMAP Diversity Plus: CASM3C Assay for Interleukin-6 (IL6) Biomarker Activity for (AID 2283040); conditions: primary human coronary artery smooth muscle cells; actives raise or lower the signal
[20] = read-out: Tissue plasminogen activator (tPA), PLAT (gene 5327); experiment: BSK_BE3C_tPA: BioMAP Diversity Plus: BE3C Assay for Tissue plasminogen activator (tPA) Biomarker Activity (AID 2283041); conditions: primary human bronchial epithelial cells; actives raise or lower the signal
Procedure, shortened: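 ELISA read-out of tPA on human primary bronchial epithelial cells, 24 h post-dosing; bidirectional fit vs DMSO negative control/baseline.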

Measured: AC50

O=NO
inactive: [1] | [2] | [3] | [4] | [5] | [6] | [7] | [8] | [9] | [10] | [11] | [12] | [13] | [14] | [15] | [16] | [17] | [18] | [19] | [20]

Cc1cc(SC2=C(O)C[C@@](CCc3ccc(N)cc3)(C(C)C)OC2=O)c(C(C)(C)C)cc1CO
inactive: [1] | [2] | [3] | [4] | [5] | [6] | [7] | [8] | [9] | [10] | [11] | [12] | [13] | [14] | [15] | [16] | [18] | [19] | [20]

CCCCCCC(CCCCCCCCCCC(=O)OCC(COC(C)=O)OC(C)=O)OC(C)=O (configuration not stated)
active: [13] 11.4 µM | [14] 13.7 µM | [15] 7.57 µM | [16] 7.39 µM | [17] 13.2 µM | [20] 3.58 µM
inactive: [1] | [2] | [3] | [4] | [5] | [7] | [8] | [9] | [10] | [12] | [18] | [19]

CC(=O)OCC(COC(C)=O)OC(C)=O
inactive: [1] | [2] | [3] | [4] | [5] | [6] | [7] | [8] | [9] | [10] | [12] | [13] | [14] | [15] | [16] | [17] | [18] | [19] | [20]

NCCOCCOCCN
inactive: [1] | [2] | [3] | [4] | [5] | [6] | [7] | [8] | [9] | [10] | [11] | [12] | [13] | [14] | [15] | [16] | [18] | [19] | [20]

CC(=O)CC(c1ccccc1)c1c(O)c2ccccc2oc1=O (configuration not stated)
inactive: [1] | [2] | [3] | [4] | [5] | [6] | [7] | [8] | [9] | [10] | [11] | [12] | [13] | [14] | [15] | [16] | [18] | [19] | [20]

CCCCCCCCCC[N+](C)(C)[O-]
inactive: [1] | [2] | [3] | [4] | [5] | [6] | [7] | [8] | [9] | [10] | [11] | [12] | [13] | [14] | [15] | [16] | [18] | [19] | [20]

CCC(C)N(C)C(=O)c1cc2ccccc2c(-c2ccccc2Cl)n1 (configuration not stated)
inactive: [1] | [2] | [3] | [4] | [5] | [7] | [8] | [9] | [10] | [11] | [12] | [13] | [14] | [15] | [16] | [18] | [19] | [20]

CC(C)(C)c1ccccc1
inactive: [1] | [2] | [3] | [4] | [5] | [6] | [7] | [8] | [9] | [10] | [12] | [13] | [14] | [15] | [16] | [17] | [18] | [19] | [20]

C=CCCCCCCCCCCCC
inactive: [1] | [2] | [4] | [5] | [6] | [7] | [8] | [9] | [10] | [11] | [12] | [13] | [14] | [15] | [16] | [17] | [18] | [19] | [20]

CCCCCCC(C=O)=Cc1ccccc1
active: [2] 31 µM | [4] 37.5 µM | [5] 31.1 µM | [6] 31.8 µM | [12] 33.5 µM
inactive: [1] | [7] | [8] | [9] | [10] | [11] | [13] | [14] | [15] | [16] | [17] | [18] | [19] | [20]

CS(=O)(=O)c1ccc([C@@H](C[C@H]2CCC(=O)C2)C(=O)Nc2cnccn2)cc1Cl
inactive: [1] | [2] | [3] | [4] | [5] | [7] | [8] | [9] | [10] | [11] | [12] | [13] | [14] | [15] | [16] | [17] | [18] | [19] | [20]

CC1(C)C(=O)NC(=O)N1CO
inactive: [1] | [2] | [3] | [4] | [5] | [7] | [8] | [9] | [10] | [12] | [13] | [14] | [15] | [16] | [17] | [18] | [19] | [20]

C=CCc1ccc(OC)c(OC)c1
inactive: [1] | [2] | [3] | [4] | [5] | [7] | [8] | [9] | [10] | [12] | [13] | [14] | [15] | [16] | [18] | [19] | [20]
